Screens from PubChem BioAssay.
Sampled rows, rich in hits. Any-hit rate of the full collection: about 2.8%.
POLB inh: DNA polymerase beta (human) inhibition. P06746. Pol beta primer extension/strand displacement, fluorescence kinetic. Potency, µM (titrated, usually from 114 µM), for inactives: top-dose activity change, negative = inhibition, usual class: inhibitors. hit rate 1.3% among 340,000. AID 485314; also: potency is read from the fitted curve at half-maximal effect; % is scaled to controls: 0 for no effect and ±100 for the full control effect
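10 nM enzyme + cpd, 15 min RT; start with substrate 50 nM final; read 0 min and after 10 min RT. Corrected, normalized data; 4-parameter Hill curve fit.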
POLI inh: inhibitors of human DNA polymerase iota. Pol iota fluorescent replication assay, 10 min. AID 588590. Q9UNA4. Potency, µM (series often up to 115 µM), inactives show at the highest dose activity, negative = inhibition, usual class: inhibitors. hit rate 1% among 390,000; also: potency is read from the fitted curve at half-maximal effect
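Pol iota at 10 nM preincubated 15 min with compounds at room temperature; reaction started with fluorescent substrate, 50 nM final. Fluorescence read kinetically at 0 and 10 min; buffer-only wells as negative control.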
Pol kappa inh-1: DNA polymerase kappa (human) inhibition; purified Pol kappa, fluorescent DNA synthesis assay, 10 min; hit rate 0.53% among 400,000; Potency, µM (highest dose often 107 µM), for inactives: at the top dose activity, negative = inhibition, usual class: inhibitors; also: potency is read from the fitted curve at half-maximal effect; % is scaled to controls: 0 for no effect and ±100 for the full control effect
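Activity was followed as the change in fluorescence between reads at 0 and 10 min after starting the reaction with 50 nM substrate. Beforehand, 10 nM polymerase had been preincubated with compound for 15 min at room temperature.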
PI5P4K alpha inh: inhibitors of human PI5P4K alpha; P48426; PI5P4Kalpha enzyme, ADP-Glo luminescence, 60 min; hits give low values; hit rate 1.2% among 330,000; max response, %; active = max response of -50% or lower; inconclusive = between -30% and -50%; inactive = -30% or higher; also: value at the top dose of about 77 µM; % is scaled to controls: 0 for no effect and ±100 for the full control effect
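Compounds were pin-transferred onto PI5P4Kalpha and substrate in HEPES pH 7.4 buffer with EGTA, CHAPS and 5% DMSO. ATP (5 microM final) started the reaction, which ran 60 minutes at room temperature before ADP-Glo detection.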
PI4K2A inh: blocks human PI4K2A kinase activity. Q9BTU6. purified PI4K2A, ADP-Glo luminescence, 1 h; hits give low values. activity change, negative = inhibition, % at 76.9 µM. hit rate 0.13% among 420,000; in the data active = activity change below about -50%; inconclusive = mostly about -30% to -49%;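 also: -100% = wells without enzyme as full effect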
Target sequence (Q9BTU6 whole entry, looked up): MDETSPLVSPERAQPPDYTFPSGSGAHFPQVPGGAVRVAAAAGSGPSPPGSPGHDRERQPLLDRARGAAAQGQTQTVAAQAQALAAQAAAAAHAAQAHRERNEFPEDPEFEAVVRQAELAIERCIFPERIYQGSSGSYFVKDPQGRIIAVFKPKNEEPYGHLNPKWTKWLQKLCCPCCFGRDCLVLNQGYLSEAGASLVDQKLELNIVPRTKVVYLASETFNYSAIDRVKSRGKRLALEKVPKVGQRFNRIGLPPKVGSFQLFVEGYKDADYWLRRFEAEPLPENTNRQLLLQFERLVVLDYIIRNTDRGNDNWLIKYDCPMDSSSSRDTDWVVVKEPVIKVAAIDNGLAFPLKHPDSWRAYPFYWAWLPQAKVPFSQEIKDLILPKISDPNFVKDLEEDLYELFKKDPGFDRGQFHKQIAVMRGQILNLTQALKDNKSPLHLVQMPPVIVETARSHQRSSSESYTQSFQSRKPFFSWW
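ADP-Glo luminescence measured ADP generated by PI4K2A enzyme (4 ug/mL before mixing) with 1.2 mM PI substrate (pre-mix) and 300 microM ATP (pre-mix). Tris pH7.5 buffer with MgCl2, Triton X-100; 1 h reaction at ambient temperature.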
Pol eta inh-1: blocks human DNA polymerase eta activity | Potency, µM (doses to about 114 µM), inactives show at the highest dose activity change, negative = inhibition, actives largely listed as inhibitors | recombinant Pol eta, fluorescent DNA replication assay | hit rate 1.2% among 390,000 | Q9Y253; also: potency is read from the fitted curve at half-maximal effect; % is scaled to controls: 0 for no effect and ±100 for the full control effect
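Pol eta (10 nM) was preincubated with compounds for 15 min at room temperature, after which fluorescent replication substrate (50 nM final) was added to start the reaction. Fluorescence was read kinetically at 0 and 10 min.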
Pol kappa inh-2: confirmation of human DNA polymerase kappa inhibitors. shares compounds with Pol eta inh-1. purified Pol-kappa, fluorescent strand-displacement substrate. Potency, µM, hits mostly inhibitors. hit rate 76% among 920; also: potency is read from the fitted curve at half-maximal effect
Pol eta inh-2: confirmation of human DNA polymerase eta inhibitors; Potency, µM, most hits filed as inhibitors; Pol eta primer extension, TAMRA/BHQ fluorescence, 10 min; shares compounds with Pol eta inh-1; hit rate 64% among 2,600; also: potency is read from the fitted curve at half-maximal effect
The depositor's hits bear a star; [ ] = another dose, or the depositor's remark. Unless noted, calls follow the shape of the dose curve; as a rule, active = well fitted inhibition curve with a large enough effect; inconclusive = small, poorly fitted or top-dose-only effect, or another doubt; inactive = no such curve, though single readings can be large or run the other way.

Screening O=C(CCN1C(=O)S/C(=C\c2ccccc2)C1=O)Nc1ccc(S(=O)(=O)Nc2nccs2)cc1 returned POLB inh inconclusive, POLI inh inconclusive, Pol kappa inh-1 -13%, PI5P4K alpha inh -30, PI4K2A inh -4, Pol eta inh-1 28µM* and Pol eta inh-2 inconclusive.
Screening Cc1ccc(S(=O)(=O)Nc2nc(CN3CCOCC3)nc3sc(C(=O)O)c(C)c23)cc1 returned PI5P4K alpha inh -20, PI4K2A inh -4, Pol eta inh-1 13µM* and Pol eta inh-2 30*.
For Cc1cc2oc(C(=O)Nc3sc4c(c3C(=O)NCc3ccco3)CCC4)cc(=O)c2cc1C the results were POLB inh inconclusive, POLI inh inconclusive, Pol kappa inh-1 inconclusive, PI4K2A inh 1, Pol eta inh-1 50µM*, Pol kappa inh-2 inconclusive and Pol eta inh-2 inconclusive.
O=C(O)/C=C/c1cn(-c2ccccc2)nc1-c1ccc(-c2ccc([N+](=O)[O-])cc2)o1 was read as POLB inh 28µM*, POLI inh inconclusive, Pol kappa inh-1 -24%, PI5P4K alpha inh -60*, PI4K2A inh 0, Pol eta inh-1 32µM* and Pol eta inh-2 85*.
NC(CSC1(c2ccc(F)cc2)c2ccccc2-c2ccccc21)C(=O)O (stereo not drawn) was read as PI5P4K alpha inh -16, PI4K2A inh 1 and Pol eta inh-1 inconclusive.
CCS(=O)(=O)C1=NN2C(=N)/C(=C\c3ccc(OCCOc4cccc(OC)c4)c(OC)c3)C(=O)N=C2S1 was read as POLB inh 50µM*, POLI inh inconclusive, Pol kappa inh-1 -25%, PI5P4K alpha inh -78*, PI4K2A inh -7, Pol eta inh-1 35µM*, Pol kappa inh-2 inconclusive and Pol eta inh-2 inconclusive.
Screening CCCCN(CCCC)C(=O)c1c[nH]c2ccc(S(=O)(=O)Nc3cccc(Cl)c3C)cc2c1=O returned POLB inh 35µM*, POLI inh 79µM*, Pol kappa inh-1 -15%[60.1 µM], PI4K2A inh -5, Pol eta inh-1 40µM*, Pol kappa inh-2 15* and Pol eta inh-2 76*.
O=C(NCCCc1cnc[nH]1)NCCCN(Cc1ccc(Cl)cc1)c1ccc(Br)cn1 was read as POLI inh inconclusive and Pol kappa inh-1 -10%.
`Cc1cccc(OCC(=O)OCc2cc(=O)n3nc(-c4cccs4)sc3n2)c1` gave POLB inh 25µM*, POLI inh inconclusive, Pol kappa inh-1 inconclusive, PI4K2A inh -25, Pol eta inh-1 inconclusive and Pol eta inh-2 inconclusive.
For Cc1ccc(CN(Cc2ccco2)c2cnc(S(C)(=O)=O)nc2C(=O)Nc2ccc(Br)cc2)o1 the results were POLB inh 0%, POLI inh -7%, Pol kappa inh-1 4%, PI4K2A inh -3 and Pol eta inh-1 -28%.
`CCC(=O)N1CCc2cc(S(=O)(=O)NC(Cc3ccccc3)C(=O)NCc3ccc(F)cc3)ccc21` (stereo not drawn) gave POLB inh -1%, POLI inh 28%, Pol kappa inh-1 -15%, PI4K2A inh 1 and Pol eta inh-1 -7%.
For CC(=O)Oc1ccc(C(=O)Nc2cccc(C(=O)c3cccc(NC(=O)c4ccc(OC(C)=O)cc4)c3)c2)cc1 the results were POLB inh 13µM*, POLI inh 7.9µM*, Pol kappa inh-1 inconclusive, PI5P4K alpha inh 6, PI4K2A inh inconclusive, Pol eta inh-1 3.2µM* and Pol eta inh-2 54*.
For Cc1ccc(S(=O)(=O)Nc2ccc(-c3ccc(N4CCCCCC4)nn3)cc2)cc1C the results were POLB inh 8%, POLI inh -15%, Pol kappa inh-1 -14%[60.1 µM], PI4K2A inh 0 and Pol eta inh-1 -3%.
`Cc1nc(Nc2ccc(C(=O)O)cc2)nc(Nc2ccc(C(=O)O)cc2)c1[N+](=O)[O-]` gave POLB inh -1%, POLI inh 45µM*, Pol kappa inh-1 inconclusive, PI5P4K alpha inh -56*, PI4K2A inh -10, Pol eta inh-1 35µM* and Pol eta inh-2 38*.
For Cc1ccc(S(=O)(=O)c2nc(-c3ccco3)oc2SC(C)C)cc1 the results were POLB inh -11%, POLI inh inconclusive, Pol kappa inh-1 -24%, PI5P4K alpha inh inconclusive, PI4K2A inh -2, Pol eta inh-1 89µM*, Pol kappa inh-2 inconclusive and Pol eta inh-2 inconclusive.
Screening CCCC(=O)N1CCC1(C)C(=O)NS(=O)(=O)c1cccs1 (stereo not drawn) returned PI5P4K alpha inh -2 and PI4K2A inh -4.
COCCn1c(=O)cnc2cnc(Oc3ccccc3)nc21 was read as Pol kappa inh-1 -1%[60.1 µM].
For Nc1nc(Nc2cccc(Cl)c2)sc1C(=O)c1ccc(F)cc1 the results were POLB inh -19%, POLI inh -22%, Pol kappa inh-1 -7%[60.1 µM], PI4K2A inh -6 and Pol eta inh-1 inconclusive.
For O=C(Nc1cccc2ccccc12)c1ccc([N+](=O)[O-])cc1 the results were POLB inh 46%, POLI inh 24%, Pol kappa inh-1 2%, PI5P4K alpha inh -2, PI4K2A inh -3 and Pol eta inh-1 -13%.
`O=C(O)CCCNc1cc(N2CCN(C3CCCCC3)CC2)c2noc3c2c1C(=O)c1ccccc1-3` gave POLB inh 20µM*, POLI inh inconclusive, Pol kappa inh-1 inconclusive, PI4K2A inh -2, Pol eta inh-1 3% and Pol eta inh-2 inconclusive.
`CCOC(=O)c1ccc(/C=C2/C=C(c3ccccc3)N(c3ccc(Cl)c(C(=O)O)c3)C2=O)cc1` gave POLB inh 32µM*, POLI inh inconclusive, Pol kappa inh-1 -17%, PI5P4K alpha inh inconclusive, PI4K2A inh 0, Pol eta inh-1 20µM*, Pol kappa inh-2 inconclusive and Pol eta inh-2 60*.
